Test [1] has as its target T1, Mitogen-activated protein kinase kinase kinase 7 (Homo sapiens) (UniProt O43318).
T1 sequence (whole entry): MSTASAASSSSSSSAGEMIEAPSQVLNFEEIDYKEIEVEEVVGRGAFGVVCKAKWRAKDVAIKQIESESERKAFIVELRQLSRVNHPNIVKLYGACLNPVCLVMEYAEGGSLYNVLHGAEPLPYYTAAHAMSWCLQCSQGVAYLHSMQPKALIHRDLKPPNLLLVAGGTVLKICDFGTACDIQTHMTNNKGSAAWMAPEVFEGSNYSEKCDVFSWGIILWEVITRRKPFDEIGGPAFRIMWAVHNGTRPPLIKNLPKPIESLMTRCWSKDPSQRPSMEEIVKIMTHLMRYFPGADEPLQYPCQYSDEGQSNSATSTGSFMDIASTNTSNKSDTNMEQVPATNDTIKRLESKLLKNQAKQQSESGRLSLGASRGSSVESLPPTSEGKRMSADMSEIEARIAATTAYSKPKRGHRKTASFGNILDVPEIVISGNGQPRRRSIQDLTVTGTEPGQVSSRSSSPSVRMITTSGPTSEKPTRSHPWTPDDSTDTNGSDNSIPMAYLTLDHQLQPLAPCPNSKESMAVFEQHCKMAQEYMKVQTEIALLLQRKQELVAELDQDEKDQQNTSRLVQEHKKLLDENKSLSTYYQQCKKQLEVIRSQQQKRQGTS
Conditions: at 1 µM.

For test [2], the target named is T1, Mitogen-activated protein kinase kinase kinase 7 (Homo sapiens). Particulars: at 10 µM.
The target of test [3] is T2, Serine/threonine-protein kinase TAO1 (Homo sapiens) (UniProt Q7L7X3).
T2 sequence (whole entry): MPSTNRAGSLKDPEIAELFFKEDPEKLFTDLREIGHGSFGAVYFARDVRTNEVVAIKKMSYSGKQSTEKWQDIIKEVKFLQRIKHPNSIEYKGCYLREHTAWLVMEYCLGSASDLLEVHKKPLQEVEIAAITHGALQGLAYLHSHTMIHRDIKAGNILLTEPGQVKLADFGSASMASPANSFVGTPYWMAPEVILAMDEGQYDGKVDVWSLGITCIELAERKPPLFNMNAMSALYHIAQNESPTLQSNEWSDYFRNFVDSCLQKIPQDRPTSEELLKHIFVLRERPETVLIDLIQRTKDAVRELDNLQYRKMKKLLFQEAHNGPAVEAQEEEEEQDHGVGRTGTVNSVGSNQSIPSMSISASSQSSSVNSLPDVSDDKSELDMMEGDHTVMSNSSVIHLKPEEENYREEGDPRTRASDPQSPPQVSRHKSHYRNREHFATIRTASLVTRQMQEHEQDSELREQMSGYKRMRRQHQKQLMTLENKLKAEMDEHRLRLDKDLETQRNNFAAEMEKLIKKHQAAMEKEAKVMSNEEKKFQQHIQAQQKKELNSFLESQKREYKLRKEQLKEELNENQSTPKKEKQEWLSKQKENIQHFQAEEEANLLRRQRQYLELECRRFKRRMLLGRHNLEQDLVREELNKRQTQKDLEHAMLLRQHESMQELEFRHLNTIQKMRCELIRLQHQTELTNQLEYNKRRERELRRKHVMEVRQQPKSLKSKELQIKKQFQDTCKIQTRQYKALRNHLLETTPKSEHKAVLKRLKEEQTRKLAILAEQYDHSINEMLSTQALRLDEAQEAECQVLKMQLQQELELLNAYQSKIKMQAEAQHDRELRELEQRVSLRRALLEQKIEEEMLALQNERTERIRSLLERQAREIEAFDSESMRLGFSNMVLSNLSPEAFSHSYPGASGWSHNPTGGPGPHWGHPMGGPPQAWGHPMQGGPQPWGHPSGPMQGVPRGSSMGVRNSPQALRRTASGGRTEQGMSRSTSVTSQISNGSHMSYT
Particulars: at 10 µM.

The target of test [4] is T3, Serine/threonine-protein kinase TAO2 (Homo sapiens) (UniProt Q9UL54).
T3 sequence (whole entry): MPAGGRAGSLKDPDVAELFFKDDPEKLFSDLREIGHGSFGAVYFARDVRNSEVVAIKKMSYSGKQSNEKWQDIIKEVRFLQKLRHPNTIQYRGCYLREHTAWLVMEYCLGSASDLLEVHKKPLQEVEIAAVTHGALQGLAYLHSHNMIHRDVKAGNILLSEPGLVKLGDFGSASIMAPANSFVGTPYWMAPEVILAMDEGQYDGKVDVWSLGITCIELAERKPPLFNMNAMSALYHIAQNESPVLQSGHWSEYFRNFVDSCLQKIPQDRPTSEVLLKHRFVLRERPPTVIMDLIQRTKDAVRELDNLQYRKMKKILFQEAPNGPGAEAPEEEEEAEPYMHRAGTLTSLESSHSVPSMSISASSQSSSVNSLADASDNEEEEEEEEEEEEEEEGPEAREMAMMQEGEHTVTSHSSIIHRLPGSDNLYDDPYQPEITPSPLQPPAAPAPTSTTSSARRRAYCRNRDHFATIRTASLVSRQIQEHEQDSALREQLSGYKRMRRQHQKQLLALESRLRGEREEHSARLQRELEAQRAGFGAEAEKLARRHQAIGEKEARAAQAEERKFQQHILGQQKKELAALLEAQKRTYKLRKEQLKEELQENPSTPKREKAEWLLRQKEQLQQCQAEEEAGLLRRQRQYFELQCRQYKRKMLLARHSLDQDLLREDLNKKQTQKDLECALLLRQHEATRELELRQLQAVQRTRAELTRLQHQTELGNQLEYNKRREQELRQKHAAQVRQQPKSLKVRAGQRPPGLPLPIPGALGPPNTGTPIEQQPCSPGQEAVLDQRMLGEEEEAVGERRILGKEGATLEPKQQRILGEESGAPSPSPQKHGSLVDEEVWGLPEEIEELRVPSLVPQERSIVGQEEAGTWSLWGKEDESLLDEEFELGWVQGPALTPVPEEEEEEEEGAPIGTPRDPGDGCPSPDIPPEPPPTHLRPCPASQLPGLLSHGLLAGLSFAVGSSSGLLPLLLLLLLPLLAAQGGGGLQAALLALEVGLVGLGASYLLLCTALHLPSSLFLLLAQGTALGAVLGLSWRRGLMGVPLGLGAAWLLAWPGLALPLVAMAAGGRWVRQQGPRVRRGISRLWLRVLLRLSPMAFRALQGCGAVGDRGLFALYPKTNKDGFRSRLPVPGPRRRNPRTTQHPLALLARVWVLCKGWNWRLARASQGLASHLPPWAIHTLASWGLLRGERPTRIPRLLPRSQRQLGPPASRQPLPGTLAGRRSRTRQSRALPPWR
Conditions: at 10 µM.

Test [5] has as its target T4, Serine/threonine-protein kinase TAO3 (Homo sapiens) (UniProt Q9H2K8).
T4 sequence (whole entry): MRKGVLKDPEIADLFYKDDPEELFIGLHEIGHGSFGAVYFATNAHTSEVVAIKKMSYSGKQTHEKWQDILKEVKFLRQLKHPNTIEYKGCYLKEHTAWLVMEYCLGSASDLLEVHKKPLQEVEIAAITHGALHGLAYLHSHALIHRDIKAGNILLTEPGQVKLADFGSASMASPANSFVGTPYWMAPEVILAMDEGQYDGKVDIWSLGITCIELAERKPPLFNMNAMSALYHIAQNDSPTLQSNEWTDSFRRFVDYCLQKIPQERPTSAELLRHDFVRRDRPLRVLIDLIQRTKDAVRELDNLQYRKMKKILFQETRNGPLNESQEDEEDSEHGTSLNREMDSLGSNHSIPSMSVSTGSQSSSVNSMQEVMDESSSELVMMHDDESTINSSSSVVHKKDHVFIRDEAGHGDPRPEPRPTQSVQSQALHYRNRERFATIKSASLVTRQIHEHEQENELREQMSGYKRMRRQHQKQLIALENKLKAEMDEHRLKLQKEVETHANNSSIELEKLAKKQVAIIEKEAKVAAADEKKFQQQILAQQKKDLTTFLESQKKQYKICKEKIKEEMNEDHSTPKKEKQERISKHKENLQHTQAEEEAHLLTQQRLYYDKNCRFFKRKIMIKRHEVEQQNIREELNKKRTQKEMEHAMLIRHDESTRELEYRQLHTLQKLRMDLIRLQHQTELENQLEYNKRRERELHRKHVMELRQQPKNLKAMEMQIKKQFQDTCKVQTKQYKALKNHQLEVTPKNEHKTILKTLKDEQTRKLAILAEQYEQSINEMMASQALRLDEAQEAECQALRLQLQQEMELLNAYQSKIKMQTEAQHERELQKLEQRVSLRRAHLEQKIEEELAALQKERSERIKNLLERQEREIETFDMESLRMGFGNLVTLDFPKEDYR
Particulars: at 1 µM.

In test [6] the target is T4, Serine/threonine-protein kinase TAO3 (Homo sapiens). Particulars: at 10 µM.
Test [7] has as its target T5, Serine/threonine-protein kinase TBK1 (Homo sapiens) (UniProt Q9UHD2).
T5 sequence (whole entry): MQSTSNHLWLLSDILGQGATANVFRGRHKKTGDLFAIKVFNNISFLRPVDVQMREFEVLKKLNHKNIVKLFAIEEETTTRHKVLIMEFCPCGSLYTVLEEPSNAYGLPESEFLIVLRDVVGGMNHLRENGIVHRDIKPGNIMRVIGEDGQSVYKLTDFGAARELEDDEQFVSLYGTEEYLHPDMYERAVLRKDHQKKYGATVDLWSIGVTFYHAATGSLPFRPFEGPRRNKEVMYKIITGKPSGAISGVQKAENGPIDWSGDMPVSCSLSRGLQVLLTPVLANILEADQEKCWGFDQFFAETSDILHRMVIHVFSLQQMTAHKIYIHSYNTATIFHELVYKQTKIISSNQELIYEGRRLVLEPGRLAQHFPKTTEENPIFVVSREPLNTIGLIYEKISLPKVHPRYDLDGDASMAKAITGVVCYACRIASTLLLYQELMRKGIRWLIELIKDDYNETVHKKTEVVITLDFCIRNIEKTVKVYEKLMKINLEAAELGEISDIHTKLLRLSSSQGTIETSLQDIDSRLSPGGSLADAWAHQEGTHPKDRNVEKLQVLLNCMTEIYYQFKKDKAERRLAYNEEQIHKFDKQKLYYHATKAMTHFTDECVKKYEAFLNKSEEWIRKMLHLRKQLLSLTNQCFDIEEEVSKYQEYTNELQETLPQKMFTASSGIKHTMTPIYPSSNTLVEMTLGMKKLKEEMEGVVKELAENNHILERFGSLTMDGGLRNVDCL
Particulars: at 1 µM.

In test [8] the target is T5, Serine/threonine-protein kinase TBK1 (Homo sapiens). Particulars: at 10 µM.
Test [9] deals with T6, TGF-beta receptor type-1 (Homo sapiens) (UniProt P36897).
T6 sequence (whole entry): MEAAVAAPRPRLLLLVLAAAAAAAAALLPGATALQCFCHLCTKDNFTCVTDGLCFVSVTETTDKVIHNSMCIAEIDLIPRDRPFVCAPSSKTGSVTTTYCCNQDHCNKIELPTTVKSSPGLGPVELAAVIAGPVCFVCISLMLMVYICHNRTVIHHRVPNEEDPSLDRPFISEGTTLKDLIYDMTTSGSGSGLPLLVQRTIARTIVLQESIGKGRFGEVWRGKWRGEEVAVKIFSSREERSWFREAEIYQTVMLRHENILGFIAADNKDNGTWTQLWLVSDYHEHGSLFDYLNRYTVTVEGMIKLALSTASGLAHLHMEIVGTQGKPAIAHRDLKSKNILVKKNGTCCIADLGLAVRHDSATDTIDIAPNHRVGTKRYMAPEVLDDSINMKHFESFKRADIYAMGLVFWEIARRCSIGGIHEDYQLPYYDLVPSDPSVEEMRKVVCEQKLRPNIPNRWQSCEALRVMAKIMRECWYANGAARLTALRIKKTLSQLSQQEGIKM
Conditions: at 10 µM.

For test [10], the target named is T3, Serine/threonine-protein kinase TAO2 (Homo sapiens). Particulars: at 1 µM.
The target in test [11] is T6, TGF-beta receptor type-1 (Homo sapiens). Conditions: at 1 µM.
Test [12] concerns the target T7, Inhibitor of nuclear factor kappa-B kinase subunit beta (Homo sapiens) (UniProt O14920).
T7 sequence (whole entry): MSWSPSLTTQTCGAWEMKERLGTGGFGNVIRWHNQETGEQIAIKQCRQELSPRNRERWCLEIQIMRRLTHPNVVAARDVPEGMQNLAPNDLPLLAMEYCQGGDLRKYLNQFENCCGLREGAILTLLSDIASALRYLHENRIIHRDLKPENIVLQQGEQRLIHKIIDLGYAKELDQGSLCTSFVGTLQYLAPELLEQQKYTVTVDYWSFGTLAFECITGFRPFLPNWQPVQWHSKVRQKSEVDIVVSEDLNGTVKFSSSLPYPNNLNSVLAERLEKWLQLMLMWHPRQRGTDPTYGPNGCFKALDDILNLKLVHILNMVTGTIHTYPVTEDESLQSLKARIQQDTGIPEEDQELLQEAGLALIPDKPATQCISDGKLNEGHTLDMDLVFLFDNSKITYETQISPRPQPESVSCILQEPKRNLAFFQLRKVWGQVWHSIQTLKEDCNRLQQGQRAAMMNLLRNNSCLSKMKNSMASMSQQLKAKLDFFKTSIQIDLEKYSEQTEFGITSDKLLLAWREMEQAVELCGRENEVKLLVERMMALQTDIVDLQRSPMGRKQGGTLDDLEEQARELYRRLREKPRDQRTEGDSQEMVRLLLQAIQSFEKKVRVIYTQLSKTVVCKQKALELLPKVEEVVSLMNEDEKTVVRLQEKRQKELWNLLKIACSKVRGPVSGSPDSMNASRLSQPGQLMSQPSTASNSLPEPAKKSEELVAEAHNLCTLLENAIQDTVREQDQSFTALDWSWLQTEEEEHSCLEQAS
Particulars: at 1 µM.

Test [13] addresses Insulin receptor (Homo sapiens) (UniProt P06213). Particulars: at 1 µM.
Test [14] addresses T2, Serine/threonine-protein kinase TAO1 (Homo sapiens). Conditions: at 1 µM.

Each structure is given as a SMILES string.

Sequence of Insulin receptor (Homo sapiens) (P06213 28-758 limits assumed): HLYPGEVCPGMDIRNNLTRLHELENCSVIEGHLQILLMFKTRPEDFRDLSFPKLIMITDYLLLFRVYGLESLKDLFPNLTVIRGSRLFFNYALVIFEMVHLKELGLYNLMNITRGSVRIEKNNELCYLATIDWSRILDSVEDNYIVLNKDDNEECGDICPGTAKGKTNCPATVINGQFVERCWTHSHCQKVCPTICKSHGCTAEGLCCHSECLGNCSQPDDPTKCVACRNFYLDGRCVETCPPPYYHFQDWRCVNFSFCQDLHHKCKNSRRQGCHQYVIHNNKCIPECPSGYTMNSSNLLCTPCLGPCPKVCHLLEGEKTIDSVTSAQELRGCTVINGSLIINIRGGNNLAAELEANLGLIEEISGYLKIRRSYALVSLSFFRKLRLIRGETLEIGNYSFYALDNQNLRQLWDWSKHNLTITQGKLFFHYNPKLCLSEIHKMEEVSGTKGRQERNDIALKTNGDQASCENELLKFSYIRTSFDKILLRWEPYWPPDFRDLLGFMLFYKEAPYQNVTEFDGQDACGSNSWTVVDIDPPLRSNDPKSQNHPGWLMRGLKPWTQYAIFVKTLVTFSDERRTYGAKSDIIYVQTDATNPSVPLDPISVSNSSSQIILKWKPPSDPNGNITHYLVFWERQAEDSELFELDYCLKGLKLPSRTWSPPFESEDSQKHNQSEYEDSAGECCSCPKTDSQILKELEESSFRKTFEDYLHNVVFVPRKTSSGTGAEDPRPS
Sequence of Insulin receptor (Homo sapiens) (P06213 763-1382 limits assumed): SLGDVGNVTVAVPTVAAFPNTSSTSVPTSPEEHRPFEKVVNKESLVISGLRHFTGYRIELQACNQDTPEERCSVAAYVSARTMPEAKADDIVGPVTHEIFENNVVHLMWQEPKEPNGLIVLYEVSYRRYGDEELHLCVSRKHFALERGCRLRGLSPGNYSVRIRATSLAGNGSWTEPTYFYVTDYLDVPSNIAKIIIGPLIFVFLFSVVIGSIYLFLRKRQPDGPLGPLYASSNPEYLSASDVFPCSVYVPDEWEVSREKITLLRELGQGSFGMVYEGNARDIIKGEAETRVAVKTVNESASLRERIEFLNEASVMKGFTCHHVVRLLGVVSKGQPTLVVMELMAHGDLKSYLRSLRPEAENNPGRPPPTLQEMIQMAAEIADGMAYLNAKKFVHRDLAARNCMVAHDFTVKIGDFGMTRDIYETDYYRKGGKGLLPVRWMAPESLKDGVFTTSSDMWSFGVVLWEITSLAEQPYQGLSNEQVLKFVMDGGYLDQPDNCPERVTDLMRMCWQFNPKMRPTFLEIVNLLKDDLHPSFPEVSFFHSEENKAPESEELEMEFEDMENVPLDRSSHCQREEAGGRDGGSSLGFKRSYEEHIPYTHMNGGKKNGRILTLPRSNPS

Take `O=C1Nc2ccccc2/C1=C\c1c(Cl)[nH]c2ccccc12`: the residual activity came to 99% in [1]; 77% in [2]; 63% in test [3]; 44% in [4]; 85% in test [5]; 40% in test [6]. The residual activity in [7] was found to be 72%; in test [8] it was 43%; in test [9], 74%.

With `COc1ccc(COc2ccc(Cc3cnc(N)nc3N)cc2OC)cc1`, the residual activity amounted to 100% in [10]; 79% in test [4]; 61% in [7]; 58% in test [8]; 79% in test [11]; 77% in test [9]. For the same compound, the residual activity in [12] stood at 109%.

In the case of `O=C(Nc1ccc(Cl)cc1)c1ccccc1NCc1ccncc1`, the values for the residual activity in test [10], in test [4] and in test [13] were 101%, 61% and 100%, respectively.

Consider `Fc1ccc(-c2nc3n(c2-c2ccncc2)CCS3)cc1`, for which the residual activity in test [2] was 88%; in test [14], 99%; in [3], 83%; in test [6], 76%; in [8], 89%.

Source of the values: ChEMBL document CHEMBL2218924, “A broad activity screen in support of a chemogenomic map for kinase signalling research and drug discovery” (Biochem J, 2013).
